Experimental data as given in ChEMBL document CHEMBL3988442, “University of Dundee, Small-Polar-MMV Screening Library” (2021).
For some assays here: Potency and affinity values are given separately.

Legend:
Design in all cases: scale not given: direction of the effect not stated beside the values
[1] = target: Protein translocase subunit SecA (Escherichia coli (strain K12)) (UniProt P10408); assay: Assay to Identify E. coli SecA ATPase Inhibitors; type: functional; settings: 30 µM
[2] = target: T1, Ubiquitin-activating enzyme e1, putative (Leishmania donovani (strain BPK282A1)) (UniProt E9BSI1); assay: Leishmania donovani Ubiquitin Activating Enzyme (LdE1); type: functional; settings: 30 µM
T1 sequence (whole entry): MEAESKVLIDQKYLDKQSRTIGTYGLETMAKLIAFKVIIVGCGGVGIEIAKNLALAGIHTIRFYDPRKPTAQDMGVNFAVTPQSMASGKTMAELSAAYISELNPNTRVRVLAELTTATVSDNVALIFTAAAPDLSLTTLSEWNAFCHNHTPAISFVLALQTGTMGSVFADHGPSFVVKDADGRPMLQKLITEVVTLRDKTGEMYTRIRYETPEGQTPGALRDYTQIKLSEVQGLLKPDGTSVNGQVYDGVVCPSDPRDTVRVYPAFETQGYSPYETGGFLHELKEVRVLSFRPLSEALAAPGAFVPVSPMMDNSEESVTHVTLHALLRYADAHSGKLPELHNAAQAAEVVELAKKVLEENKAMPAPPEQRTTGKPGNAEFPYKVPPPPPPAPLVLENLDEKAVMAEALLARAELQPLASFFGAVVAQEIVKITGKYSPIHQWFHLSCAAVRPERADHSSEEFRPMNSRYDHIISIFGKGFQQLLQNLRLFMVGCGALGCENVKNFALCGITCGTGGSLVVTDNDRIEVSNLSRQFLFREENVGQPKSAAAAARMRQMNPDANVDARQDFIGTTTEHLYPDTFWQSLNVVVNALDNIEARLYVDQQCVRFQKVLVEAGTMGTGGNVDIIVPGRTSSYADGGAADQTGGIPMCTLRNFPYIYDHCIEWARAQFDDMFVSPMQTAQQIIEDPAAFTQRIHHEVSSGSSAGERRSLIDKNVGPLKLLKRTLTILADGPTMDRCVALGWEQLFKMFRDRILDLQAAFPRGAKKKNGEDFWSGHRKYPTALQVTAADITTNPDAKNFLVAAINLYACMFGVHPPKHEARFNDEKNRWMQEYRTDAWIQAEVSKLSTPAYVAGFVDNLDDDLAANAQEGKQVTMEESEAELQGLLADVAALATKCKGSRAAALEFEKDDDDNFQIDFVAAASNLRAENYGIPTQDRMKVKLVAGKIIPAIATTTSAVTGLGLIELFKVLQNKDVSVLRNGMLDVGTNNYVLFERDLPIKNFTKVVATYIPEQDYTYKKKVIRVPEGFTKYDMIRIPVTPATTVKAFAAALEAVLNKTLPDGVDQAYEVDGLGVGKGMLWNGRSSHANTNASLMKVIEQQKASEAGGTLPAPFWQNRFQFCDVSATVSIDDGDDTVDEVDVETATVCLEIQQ

[3] = target: AMP-activated protein kinase, AMPK (Homo sapiens) (UniProt P54646+O43741+P54619+Q9UGJ0+Q9Y478+Q13131+Q9UGI9); assay: AMP-dependent Kinase enzyme assay. An in vitro enzyme assay that detects ADP turnover that is directly proportional to AMPK activity. This uses naive AMPK that is activated during the assay with MK-8722; type: functional; settings: 30 µM
[4] = target: Sialic acid-binding Ig-like lectin 9 (Homo sapiens) (UniProt Q9Y336); assay: Hs-Siglec9 ALPHAscreen SOP 20170721; settings: 10 µM
[5] = system: Trypanosoma cruzi; assay: Trypanosoma cruzi phosphomannomutase and mannose-1-phosphate guanylyltransferase assay; type: functional; settings: 10 µM
[6] = target: T2, Arginase-2, mitochondrial (Homo sapiens) (UniProt P78540); assay: in vitro enzyme assay to detect the production of urea directly proportional to the activity of Arginase II; type: functional; settings: 33.3 µM; note: in the data most compounds retested in dose-response had high values
T2 sequence (whole entry): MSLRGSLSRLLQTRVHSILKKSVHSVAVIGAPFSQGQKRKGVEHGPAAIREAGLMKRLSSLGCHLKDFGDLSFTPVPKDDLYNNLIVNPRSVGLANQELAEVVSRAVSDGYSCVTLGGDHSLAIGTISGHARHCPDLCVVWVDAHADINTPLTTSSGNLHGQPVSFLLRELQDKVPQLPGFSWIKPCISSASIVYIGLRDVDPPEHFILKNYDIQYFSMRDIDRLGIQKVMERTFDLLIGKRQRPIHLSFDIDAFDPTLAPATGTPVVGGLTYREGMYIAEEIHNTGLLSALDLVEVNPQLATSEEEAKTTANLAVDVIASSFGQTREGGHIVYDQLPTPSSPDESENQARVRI

[7] = target: T3, Proteasome subunit beta (Trypanosoma cruzi) (UniProt O96673); assay: Trypanosoma cruzi proteasome chymotrypsin-like activity (TcProtChymo) assay.; note: in the data most compounds retested in dose-response had high values; type: functional; settings: 9.37 µM
T3 sequence (whole entry): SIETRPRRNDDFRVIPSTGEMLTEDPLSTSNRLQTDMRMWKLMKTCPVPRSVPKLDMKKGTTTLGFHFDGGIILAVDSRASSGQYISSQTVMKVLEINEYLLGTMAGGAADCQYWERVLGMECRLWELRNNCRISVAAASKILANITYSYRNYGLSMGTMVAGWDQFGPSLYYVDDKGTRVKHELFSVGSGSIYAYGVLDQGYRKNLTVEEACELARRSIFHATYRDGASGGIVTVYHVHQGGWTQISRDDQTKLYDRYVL

[8] = organism: Homo sapiens; assay: To identify inhibition of the IFN signalling (Jak-Stat) pathway via expression of an eGFP reporter gene under the control of an IFN-stimulated response element (ISRE) containing MxA promoter.; type: functional; settings: 30 µM
[9] = target: T4, Tyrosyl-tRNA synthetase, putative (Trypanosoma cruzi (strain CL Brener)) (UniProt Q4DSP6); assay: Trypanosoma cruzi tyrosyl tRNA synthetase (TcYRS) _High Tyrosine SOP; type: functional; settings: 30 µM; note: in the data most compounds retested in dose-response had high values
T4 sequence (whole entry): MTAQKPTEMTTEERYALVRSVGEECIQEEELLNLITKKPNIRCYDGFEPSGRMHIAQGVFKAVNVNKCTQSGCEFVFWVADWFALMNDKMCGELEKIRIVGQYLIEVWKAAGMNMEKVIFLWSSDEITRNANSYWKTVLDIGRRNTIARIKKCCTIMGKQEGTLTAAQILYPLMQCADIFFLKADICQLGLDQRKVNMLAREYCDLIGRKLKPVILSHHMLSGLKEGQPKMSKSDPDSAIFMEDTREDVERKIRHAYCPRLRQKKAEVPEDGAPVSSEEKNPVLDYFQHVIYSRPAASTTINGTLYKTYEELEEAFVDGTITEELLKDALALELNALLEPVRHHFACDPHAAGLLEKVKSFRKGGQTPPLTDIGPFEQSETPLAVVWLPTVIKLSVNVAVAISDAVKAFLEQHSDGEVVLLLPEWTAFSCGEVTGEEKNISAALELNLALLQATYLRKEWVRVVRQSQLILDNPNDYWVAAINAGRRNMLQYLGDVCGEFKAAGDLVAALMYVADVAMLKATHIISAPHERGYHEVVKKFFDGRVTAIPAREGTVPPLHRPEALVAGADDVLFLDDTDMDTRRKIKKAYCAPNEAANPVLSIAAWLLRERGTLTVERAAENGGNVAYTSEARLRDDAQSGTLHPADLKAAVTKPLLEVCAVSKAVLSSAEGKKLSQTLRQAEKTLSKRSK

[10] = target: T4, Tyrosyl-tRNA synthetase, putative (Trypanosoma cruzi (strain CL Brener)); assay: Trypanosoma cruzi tyrosyl tRNA synthetase (TcYRS) SOP; type: functional; settings: 30 µM
[11] = target: Chromo domain-containing protein 1 (Saccharomyces cerevisiae (strain ATCC 204508 / S288c) (Baker's yeast)) (UniProt P32657); assay: ScCHD-1 Enzyme Inhibition Assay; type: functional; settings: 30 µM; note: in the data most compounds retested in dose-response had high values
Chromo domain-containing protein 1 (Saccharomyces cerevisiae (strain ATCC 204508 / S288c) (Baker's yeast)), sequence (P32657 whole entry, the tested form may be a part): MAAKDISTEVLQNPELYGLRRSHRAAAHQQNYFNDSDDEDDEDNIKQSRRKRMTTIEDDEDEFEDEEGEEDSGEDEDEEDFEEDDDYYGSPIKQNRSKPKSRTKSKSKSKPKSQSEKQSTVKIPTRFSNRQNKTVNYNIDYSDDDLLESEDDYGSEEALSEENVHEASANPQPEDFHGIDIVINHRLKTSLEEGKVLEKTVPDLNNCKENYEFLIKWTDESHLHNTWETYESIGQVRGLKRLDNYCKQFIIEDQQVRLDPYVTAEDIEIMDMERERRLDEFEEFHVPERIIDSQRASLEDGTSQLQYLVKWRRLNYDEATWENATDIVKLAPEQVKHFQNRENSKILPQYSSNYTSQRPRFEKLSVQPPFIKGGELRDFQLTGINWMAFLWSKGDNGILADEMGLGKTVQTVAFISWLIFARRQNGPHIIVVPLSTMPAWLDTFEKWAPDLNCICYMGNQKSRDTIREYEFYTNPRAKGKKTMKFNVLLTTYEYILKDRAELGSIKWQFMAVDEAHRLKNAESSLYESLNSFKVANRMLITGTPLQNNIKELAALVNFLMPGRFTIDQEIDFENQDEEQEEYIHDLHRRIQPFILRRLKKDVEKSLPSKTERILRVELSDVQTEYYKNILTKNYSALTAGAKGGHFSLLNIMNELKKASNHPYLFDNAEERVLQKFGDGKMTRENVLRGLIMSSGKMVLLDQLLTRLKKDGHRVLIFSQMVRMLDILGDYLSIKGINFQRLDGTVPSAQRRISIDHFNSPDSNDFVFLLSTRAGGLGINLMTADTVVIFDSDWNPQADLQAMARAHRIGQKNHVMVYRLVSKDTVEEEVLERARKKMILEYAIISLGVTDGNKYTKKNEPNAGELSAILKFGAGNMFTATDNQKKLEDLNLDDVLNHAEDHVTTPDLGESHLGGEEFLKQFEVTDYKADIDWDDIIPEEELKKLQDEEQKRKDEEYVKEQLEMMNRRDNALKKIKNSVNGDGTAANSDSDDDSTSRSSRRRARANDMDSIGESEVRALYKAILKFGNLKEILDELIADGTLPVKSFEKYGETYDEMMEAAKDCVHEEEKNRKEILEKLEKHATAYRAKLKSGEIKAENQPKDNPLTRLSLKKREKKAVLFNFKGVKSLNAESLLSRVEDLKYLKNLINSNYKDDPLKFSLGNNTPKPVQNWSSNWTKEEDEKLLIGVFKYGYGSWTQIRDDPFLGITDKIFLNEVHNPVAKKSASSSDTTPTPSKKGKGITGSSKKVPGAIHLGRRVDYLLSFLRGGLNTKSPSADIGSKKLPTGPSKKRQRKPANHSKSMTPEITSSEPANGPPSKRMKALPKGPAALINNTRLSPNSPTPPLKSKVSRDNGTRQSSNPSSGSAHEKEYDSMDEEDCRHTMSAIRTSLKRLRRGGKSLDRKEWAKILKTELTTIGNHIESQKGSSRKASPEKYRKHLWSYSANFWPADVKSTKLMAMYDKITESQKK

Protein translocase subunit SecA (Escherichia coli (strain K12)), sequence (P10408 whole entry): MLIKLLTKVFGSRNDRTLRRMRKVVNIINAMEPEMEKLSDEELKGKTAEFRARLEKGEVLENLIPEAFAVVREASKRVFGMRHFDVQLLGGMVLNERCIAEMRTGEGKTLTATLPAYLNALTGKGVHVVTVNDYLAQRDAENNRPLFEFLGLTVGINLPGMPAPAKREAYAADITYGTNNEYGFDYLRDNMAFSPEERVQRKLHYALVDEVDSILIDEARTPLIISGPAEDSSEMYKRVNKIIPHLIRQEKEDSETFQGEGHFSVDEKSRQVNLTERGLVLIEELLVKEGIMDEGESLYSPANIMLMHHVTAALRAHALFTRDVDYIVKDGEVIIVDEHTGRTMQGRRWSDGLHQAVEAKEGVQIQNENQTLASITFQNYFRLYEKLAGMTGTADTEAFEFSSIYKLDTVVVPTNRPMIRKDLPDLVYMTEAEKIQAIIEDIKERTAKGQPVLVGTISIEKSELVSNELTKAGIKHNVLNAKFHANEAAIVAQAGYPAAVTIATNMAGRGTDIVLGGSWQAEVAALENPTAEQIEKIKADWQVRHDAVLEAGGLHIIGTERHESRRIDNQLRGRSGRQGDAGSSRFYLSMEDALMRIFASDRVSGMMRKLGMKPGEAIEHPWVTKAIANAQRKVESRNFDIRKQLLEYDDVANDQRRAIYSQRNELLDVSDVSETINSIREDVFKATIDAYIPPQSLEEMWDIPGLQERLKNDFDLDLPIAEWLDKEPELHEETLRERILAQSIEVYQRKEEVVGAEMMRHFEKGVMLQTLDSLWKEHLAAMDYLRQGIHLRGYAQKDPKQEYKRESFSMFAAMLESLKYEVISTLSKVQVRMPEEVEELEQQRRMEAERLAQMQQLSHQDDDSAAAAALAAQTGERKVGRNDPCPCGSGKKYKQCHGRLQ
Sialic acid-binding Ig-like lectin 9 (Homo sapiens), sequence (Q9Y336 whole entry): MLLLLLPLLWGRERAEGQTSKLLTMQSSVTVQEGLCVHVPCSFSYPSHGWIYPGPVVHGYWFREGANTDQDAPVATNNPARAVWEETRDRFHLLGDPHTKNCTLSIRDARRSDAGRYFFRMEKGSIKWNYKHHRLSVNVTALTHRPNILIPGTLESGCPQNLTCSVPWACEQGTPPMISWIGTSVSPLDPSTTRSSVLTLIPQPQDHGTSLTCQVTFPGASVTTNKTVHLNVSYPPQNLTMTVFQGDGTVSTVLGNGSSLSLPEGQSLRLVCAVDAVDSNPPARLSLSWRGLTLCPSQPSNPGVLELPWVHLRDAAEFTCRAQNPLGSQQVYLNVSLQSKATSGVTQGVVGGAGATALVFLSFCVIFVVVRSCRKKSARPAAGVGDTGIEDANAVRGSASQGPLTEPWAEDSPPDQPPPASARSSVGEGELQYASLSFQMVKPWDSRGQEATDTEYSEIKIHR

Structure (SMILES)	Percent Effect [1]	Percent Effect [2]	Percent Effect [3]	Percent Effect [4]	Percent Effect [5]	Percent Effect [6]	Percent Effect [7]	Percent Effect [8]	Percent Effect [9]	Percent Effect [10]	Percent Effect [11]
CC(O)CN1CCN(C(=O)c2cccn2Cc2ccncc2)CC1 (stereo unspecified)	-5.17%	10.1%	0.216%	10.1%	2.74%	2.66%	-2.38%	3.13%	0.493%	13.9%	-8.49%
COCC(c1cccc(C(F)(F)F)c1)N(C)C(=O)c1cc(C)n[nH]1 (stereo unspecified)	0.248%	18.4%	-1.4%	-4.5%	-3.01%	2.68%	9.02%	0.723%	1.47%	12.2%	-13%
CNC(=O)C(C)(C)NC(=O)c1cc(OCC2CCC2)cc(C(=O)OC)c1	-0.888%	11%	28.1%	-1.12%	2.35%	15.9%	12.6%	31.3%	6.45%	15%	-3.04%
O=C(c1ccco1)N1CC[C@H]2[C@H]1CCN2CC1CCOCC1	-5.53%	0%	11.2%	-3.38%	-3.74%	1.17%	-2.56%	6.93%	6.38%	3.85%	-1.01%
O=S1(=O)c2ccccc2C2(CCN(Cc3ccccc3)C2)N1CC1CC1 (stereo unspecified)	-1.03%	0%	12.2%	4.58%	1.18%	2.1%	-0.264%	32.1%	3.19%	3.85%	2.59%
Cc1nc(CN(C)C2CCN(Cc3ccno3)C2)no1 (stereo unspecified)	-3.58%	18.2%	-53.5%	-23.7%	5.19%	-7.79%	29.4%	4.64%	3.81%	18.8%	3.1%
Cc1nc(COCc2cnc3n2CCN(CC2CCC2)C3C)cs1 (stereo unspecified)	-1.98%	-2.67%	-6.08%	4.28%	8.11%	-56.8%	12.7%	-20.7%	-1.04%	7.5%	-4.06%
COc1ccc(CCN2CCCC(CN(C)Cc3ccc(C)o3)C2)cc1 (stereo unspecified)	-1.16%	0%	-4.07%	31.8%	5.18%	4.71%	0.772%	11.1%	5.38%	11.1%	0.528%
CC(O)CN1CCC(CNCc2ccc(S(C)(=O)=O)cc2)CC1 (stereo unspecified)	-2%	19.2%	-8.77%	13.4%	2.15%	8.64%	24.5%	5.76%	4.3%	15%	-7.9%
O=C(Nc1cc(F)ccc1OCC1CCCO1)N1CCCC1 (stereo unspecified)	-0.769%	2.6%	-5.42%	10.4%	6.55%	3.56%	-2.37%	-1.89%	2.91%	14.6%	-5.42%
CCC(=O)N(C)C1CCN(Cc2ncc(C)c(OC)c2C)CC1	-5.54%	18.2%	-1.36%	-0.124%	2.25%	2.13%	18.9%	16.3%	5.83%	19.5%	-7.08%
CC(O)CN1CCN(Cc2cccc(C(=O)N(C)C)c2)CC1 (stereo unspecified)	-4.84%	-141%	-53.4%	5.64%	1.02%	-3.51%	-4.31%	5.72%	5.94%	3.66%	9.61%
COCCC(=O)Nc1ccnc(Oc2ccccc2)c1	2.99%	-5.26%	0.138%	-14%	-6.91%	7.1%	15.4%	19.5%	1.06%	7.79%	-6.2%
O=C(N1CCOCC1)[C@@]12CCO[C@@H]1CCN(CC1CCCCC1)C2	-4.88%	-1.33%	2.35%	-2.81%	-5.3%	-10%	7.58%	12.3%	-3.17%	-10.3%	-2.92%
Cc1cc(N2CCN(Cc3ccc(-c4cc[nH]n4)o3)CC2)cc(C)n1	-5.81%	13.3%	-25.4%	33.9%	10.2%	10.9%	12.7%	9.15%	3.83%	13.6%	-5.59%
CNC(=O)[C@@]12CCO[C@@H]1CCN(S(=O)(=O)c1cccnc1)C2	-5.53%	10.8%	0.489%	-1.11%	4.99%	-3.5%	9.96%	4.96%	5.41%	12.8%	0.201%
